FBW7 act = human FBW7 E3 ligase activation, primary screen; AID 1259310; AlphaScreen FBW7–phospho-cyclin E peptide binding, activator screen; normalized activity (activation), % at 26.1 µM; hit rate 0.13% among 650,000; in the data active means normalized activity above about 1.9%;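 further: purified mutant Fbw7 with reduced substrate affinity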
MITF inh = inhibitors of human MITF | AlphaScreen MITF homodimerization, bead proximity signal | inhibition, % at 2.6 µM | O75030 | hit rate 0.91% among 650,000; in the data active means inhibition above about 50%;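 further: 0% = vehicle wells with protein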
GPR151 activ = activators of human GPR151; Q8TDV0; PathHunter beta-arrestin GPR151 cells, luminescence; activation, % at 11.2 µM; hit rate 1% among 650,000; in the data active means activation above about 4.9%;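 further: 0% = median of compound wells and 100% = cells with positive control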
Target sequence (Q8TDV0 whole entry, looked up): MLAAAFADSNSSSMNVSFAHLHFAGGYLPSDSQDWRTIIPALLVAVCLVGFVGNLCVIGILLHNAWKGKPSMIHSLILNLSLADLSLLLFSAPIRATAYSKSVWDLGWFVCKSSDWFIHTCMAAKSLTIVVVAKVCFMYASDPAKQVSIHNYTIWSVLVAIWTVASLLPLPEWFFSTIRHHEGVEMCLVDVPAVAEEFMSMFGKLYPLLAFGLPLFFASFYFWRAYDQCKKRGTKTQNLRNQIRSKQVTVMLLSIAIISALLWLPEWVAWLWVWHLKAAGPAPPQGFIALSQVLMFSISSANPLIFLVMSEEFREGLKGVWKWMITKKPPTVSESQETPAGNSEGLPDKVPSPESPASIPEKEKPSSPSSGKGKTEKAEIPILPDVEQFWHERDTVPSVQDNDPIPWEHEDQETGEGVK
TEAD-YAP inh = TEAD-YAP interaction inhibition. hit rate 1.4% among 640,000. inhibition, % at 9.12 µM. HEK-TIYL cells, TEAD-Gal4/YAP UAS-luciferase luminescence; in the data active means inhibition above about 32%;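 further: 0% = median of test compound wells and 100% = reference inhibitor wells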
* hit, by the source's call. An excerpt weighted towards active compounds, which were near 3.5% of everything screened.

O=C(Nc1cnc2ccccc2c1)c1ccc(Cl)cc1Cl was read as FBW7 act 0, MITF inh 10, GPR151 activ -4 and TEAD-YAP inh 66*.
`COc1ccc(S(=O)(=O)Nc2ccc3c(c2)CCCN3C(C)=O)c(OC)c1` gave FBW7 act 0, MITF inh 12, GPR151 activ 1 and TEAD-YAP inh 7.
COc1cccc(/C=N\NC(=O)c2n[nH]c3c2CCCC3)c1OC was read as FBW7 act 1, MITF inh -15, GPR151 activ -1 and TEAD-YAP inh -21.
CC1CCCCC1NC(=O)c1cccc2c1SCCC2=O (stereo not drawn) was read as FBW7 act 0, MITF inh -15, GPR151 activ 2 and TEAD-YAP inh 2.
CCn1c(C(=O)N2CCC(C(=O)N3CCCCC3)CC2)cc2sccc21 was read as FBW7 act 0, MITF inh 3, GPR151 activ 0 and TEAD-YAP inh 2.
For COc1cccc(Nc2nc(N3CCN(C)CC3)nc3c2cnn3C)c1 the results were FBW7 act 1, MITF inh 18, GPR151 activ 4 and TEAD-YAP inh 43*.
CC(C)(C)c1ccc(Oc2c(C(F)(F)F)oc3cc(OC(=O)c4cccs4)ccc3c2=O)cc1 was read as FBW7 act 0, MITF inh -2, GPR151 activ 0 and TEAD-YAP inh 94*.
`Cc1nc(-c2ccc(C(=O)Nc3ccc(O)cc3)cc2)cs1` gave FBW7 act 0, MITF inh -4, GPR151 activ -1 and TEAD-YAP inh 91*.
For COc1cc(/C=N/NC(=O)c2n[nH]c3c2CCC3)ccc1O the results were FBW7 act 0, MITF inh 10, GPR151 activ 2 and TEAD-YAP inh 47*.
Screening COc1ccccc1C(=O)N1CCN(Cc2ccc3ccccc3c2)CC1 returned FBW7 act 0, MITF inh 45, GPR151 activ 0 and TEAD-YAP inh 22.
Screening CC(=O)NCc1ccc(C(=O)CSc2nnc(Nc3ccccc3)s2)o1 returned FBW7 act 0, MITF inh 8, GPR151 activ -1 and TEAD-YAP inh -24.
`CCC(Nc1ccc(Br)cc1)C(=O)N/N=C/c1cc([N+](=O)[O-])ccc1O` (stereo not drawn) gave FBW7 act 0, MITF inh 19, GPR151 activ 2 and TEAD-YAP inh 43*.
COC(=O)C1=C(C)Nc2ncnn2C1c1cc(Br)c(O)c(OC)c1 (stereo not drawn) was read as FBW7 act 0, MITF inh -8, GPR151 activ -1 and TEAD-YAP inh -20.
`O=C1C(C=Nc2cccc(C(F)(F)F)c2)=C(O)c2ccccc21` gave FBW7 act 0, MITF inh -10, GPR151 activ 0 and TEAD-YAP inh 70*.
For CCOC(=O)c1c(N)sc(C(=O)Nc2ccc(OC)cc2)c1C the results were FBW7 act 0, MITF inh -2, GPR151 activ -6 and TEAD-YAP inh 42*.
For CN1CCN(C(=O)c2ccc(-c3nc(Nc4ccccc4)c4ncn(-c5ccsc5)c4n3)cc2)CC1 the results were FBW7 act 0, MITF inh -8, GPR151 activ 0 and TEAD-YAP inh 23.
O=C(Nc1ccc(Br)cn1)c1cc(Br)ccc1Cl was read as FBW7 act 1, MITF inh 18, GPR151 activ -1 and TEAD-YAP inh 43*.
`COc1ccc(CCNc2cc(C)nc(Nc3cc(OC)c(OC)c(OC)c3)n2)cc1` gave FBW7 act 0, MITF inh 1, GPR151 activ 2 and TEAD-YAP inh 36*.
CCOc1ccccc1NC(=O)C(C)N(c1ccc(Cl)cc1)S(C)(=O)=O (stereo not drawn) was read as FBW7 act 0, MITF inh 3, GPR151 activ -1 and TEAD-YAP inh 6.
`CC(C)(CN1CCNCC1)NS(=O)(=O)c1ccc(Cl)cc1` gave FBW7 act 0, MITF inh 21, GPR151 activ -1 and TEAD-YAP inh 10.
Screening Cc1ccc(OCC(=O)Nc2ccccc2F)c(Br)c1 returned FBW7 act 0, MITF inh 1, GPR151 activ -1 and TEAD-YAP inh 38*.
`Cc1ccccc1N=CC1=C(O)c2ccccc2C1=O` gave FBW7 act 0, MITF inh 7, GPR151 activ 0 and TEAD-YAP inh 87*.
O=C(O)COc1cccc(/C=N/NC(=O)Cn2nnc(-c3ccccc3Cl)n2)c1 was read as FBW7 act 1, MITF inh 8, GPR151 activ 0 and TEAD-YAP inh 1.
For CC1CCc2cc(F)ccc2N1S(=O)(=O)c1c(N)n(C)c(=O)n(C)c1=O (stereo not drawn) the results were FBW7 act 0, MITF inh -2, GPR151 activ 0 and TEAD-YAP inh -6.
CCCOc1ccc(C2=[N+]([O-])C3(CCCCC3=O)N(O)C2(C)C)cc1 (stereo not drawn) was read as FBW7 act 0, MITF inh -2, GPR151 activ 1 and TEAD-YAP inh 55*.

Screens: PubChem BioAssay, The Scripps Research Institute Molecular Screening Center
